Inconclusive results are not listed. Activity calls are given as the source filed them. Unless noted, calls follow the shape of the dose curve; as a rule, active = well fitted curve in the direction sought with a large enough effect in the repeat runs; inconclusive = weak or mixed curves; inactive = no such curve, though single readings can be large; an effect the other way counts as inactive or inconclusive.
Legend:
[1] = qHTS assay for small molecule agonists of the p53 signaling pathway (AID 651631; calls by dose curve; also: nearly all actives have a fitted effect of over 15% in size)
Method in brief: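 Readout was fluorescence from the LiveBLAzer FRET substrate, applied for 2 h at room temperature after 16 h compound exposure at 37 °C. Cells were the p53RE-bla HCT-116 line, with beta-lactamase driven by p53 response elements.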

[2] = qHTS assay for small molecules that induce genotoxicity in human embryonic kidney cells expressing luciferase-tagged ATAD5 (AID 651632); also: nearly all actives have a fitted effect of over 15% in size
Method in brief: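 Reporter cells (HEK293T) express luciferase-tagged ATAD5, a protein that accumulates after DNA damage. Treat 16 hr at 37C/5% CO2, add Amplite, wait 30 min at RT, and read luminescence.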

[3] = qHTS assay for small molecule agonists of the p53 signaling pathway - cell viability (AID 651633; calls by dose curve; also: series mostly up to about 83 µM; nearly all actives have a fitted effect of over 30% in size)
Method in brief: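 Viability counter-read: CellTiter-Glo luminescence (30 min, room temperature) in the same p53RE-bla plates. These plates had been exposed to compounds for 16 h at 37 C.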

[4] = qHTS assay for small molecules that induce genotoxicity in human embryonic kidney cells expressing luciferase-tagged ATAD5 - cell viability (AID 651634; calls by dose curve; also: nearly all actives have a fitted effect of over 25% in size)
Method in brief: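 Seeding of 2,000 HEK293T ATAD5-luciferase cells per well preceded pin-tool compound transfer. Plates sat 15.5 hr at 37C under 5% CO2, then fluorescence was read after 30 min with CellTiter-Fluor.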

[5] = qHTS assay for small molecule disruptors of the mitochondrial membrane potential - cell viability (AID 720634; calls by dose curve;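 also: human HepG2 liver cancer cells; series mostly up to about 83 µM; nearly all actives have a fitted effect of over 20% in size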)
Method in brief: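 Measuring cytotoxicity alongside mitochondrial potential, the screen quantified ATP by luminescence in HepG2 cells after 1 hr compound incubation and a 30 min room-temperature CellTiter-Glo step.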

[6] = qHTS assay for small molecule disruptors of the mitochondrial membrane potential (AID 720635)
Method in brief: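 Mitochondrial membrane potential tracked with Mito-MPS dye, red aggregates (ex 540/em 590 nm) against green monomers (ex 490/em 535 nm). Compound treatment 1 hr at 37C, dye 30 min in HepG2.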

[7] = qHTS assay to test for compound auto fluorescence at 590 nm (red) in HepG2 cells (AID 720674)
Method in brief: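 Red autofluorescence (Ex/Em 540/590 nm, Rose Bengal sodium equivalents) was measured in HepG2 cells, 2,000 per well in MEM plus 10% FBS, plated overnight at 37 C. Readings were taken 1 hr after adding 23 nL compound or DMSO, at 37 C and 5% CO2.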

[8] = qHTS assay to test for compound auto fluorescence at 535 nm (green) in HepG2 cells (AID 720675)
[9] = qHTS assay to test for compound auto fluorescence at 460 nm (blue) in HEK293 cells (AID 720678)
Method in brief: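 Measured: blue fluorescence (Ex 405/Em 460 nm) of compound-treated HEK293 cells, incubated overnight at 37C with 5% CO2 and scaled to triamterene equivalents.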

[10] = qHTS assay to test for compound auto fluorescence at 590 nm (red) in HEK293 cells (AID 720679)
Method in brief: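 Using HEK293 cells at 2,000 per well, the screen added 23 nL of each compound after cell attachment and incubated overnight (37C, 5% CO2). The plate reader then captured red-label fluorescence, Ex/Em 540/590nm.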

[11] = qHTS assay to test for compound auto fluorescence at 535 nm (green) in HEK293 cells (AID 720680)
[12] = qHTS assay to test for compound auto fluorescence at 460 nm (blue) in HEK293 cell free culture (AID 720681)
Method in brief: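 Blue fluorescence (Ex 405/Em 460 nm, triamterene-equivalent) was read immediately after pin transfer of compound or DMSO into medium (DMEM, 10% FBS) without cells.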

[13] = qHTS assay to test for compound auto fluorescence at 535 nm (green) in HEK293 cell free culture (AID 720682)
Method in brief: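 Compounds were pin-transferred into cell-free DMEM with 10% FBS, and green fluorescence was read at excitation 485 nm and emission 535 nm. Intensities were expressed as fluorescein-equivalent values.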

[14] = qHTS assay to test for compound auto fluorescence at 590 nm (red) in HEK293 cell free culture (AID 720683)
Method in brief: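 Red-channel autofluorescence of compounds in culture medium (DMEM, 10% FBS), no cells, measured at 540/590 nm. Rose Bengal sodium is the reference fluorophore for equivalence.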

[15] = qHTS assay to test for compound auto fluorescence at 590 nm (red) in HepG2 cell free culture (AID 720684)
Method in brief: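 Plate contents were MEM with 10% FBS plus test compound or DMSO, no cells. Fluorescence was recorded with 540 nm excitation and 590 nm emission.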

[16] = qHTS assay to test for compound auto fluorescence at 460 nm (blue) in HepG2 cell free culture (AID 720685)
Method in brief: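 Compound (23 nL) or DMSO pinned into cell-free MEM with 10% FBS; blue fluorescence read at 405/460 nm excitation/emission, expressed as auto-fluorescence equivalency to triamterene.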

[17] = qHTS assay to test for compound auto fluorescence at 535 nm (green) in HepG2 cell free culture (AID 720686)
[18] = qHTS assay to test for compound auto fluorescence at 460 nm (blue) in HepG2 cells (AID 720687)
Method in brief: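 Blue-channel autofluorescence (Ex/Em 405/460 nm, triamterene-equivalent) was measured after 1 hr compound exposure at 37 C, 5% CO2. Cells were HepG2, plated overnight at 37 C in MEM plus 10% FBS.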

[19] = target: Glucocorticoid receptor (Homo sapiens) (UniProt P04150); assay: qHTS assay to identify small molecule agonists of the glucocorticoid receptor (GR) signaling pathway (AID 720691; active = well fitted activation curve with a large enough effect in the signal ratio in the repeat runs, not every such curve was filed as active; the % refers to the signal ratio)
Method in brief: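 Reporter read-out: fluorescence intensity following 2 h room-temperature LiveBLAzer B/G FRET substrate loading. Prior step: GR-bla HeLa cells held 4 h, then treated 18 h at 37 C.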

[20] = target: Glucocorticoid receptor (Homo sapiens) (UniProt P04150); assay: qHTS assay to identify small molecule antagonists of the glucocorticoid receptor (GR) signaling pathway (AID 720692; active = well fitted inhibition curve with a large enough effect in the signal ratio in the repeat runs, not every such curve was filed as active; the % refers to the signal ratio)
Method in brief: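 Dexamethasone (5 nM final) stimulated a stably integrated GRE-beta-lactamase reporter in HeLa cells during 18 h co-incubation with compounds; signal was quantified as fluorescence intensity of B/G FRET substrate after 2 h.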

[21] = qHTS assay to identify small molecule antagonists of the glucocorticoid receptor (GR) signaling pathway - cell viability counter screen (AID 720693); also: nearly all actives have a fitted effect of over 55% in size
[22] = qHTS assay for identifying genotoxic compounds that show differential cytotoxicity against isogenic chicken DT40 cell lines with known DNA damage response pathways - wild type cell line (AID 743012); also: nearly all actives have a fitted effect of over 60% in size
Method in brief: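 Using parental DT40 (300 cells/well), compounds delivered in DMSO incubate 40 h at 37 C/5% CO2. CellTiter-Glo reagent then stands 30 min at room temperature, and luminescence gives cell viability.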

[23] = qHTS assay for identifying genotoxic compounds that show differential cytotoxicity against isogenic chicken DT40 cell lines with known DNA damage response pathways - Rev3 mutant cell line (AID 743014); also: nearly all actives have a fitted effect of over 55% in size
[24] = qHTS assay for identifying genotoxic compounds that show differential cytotoxicity against isogenic chicken DT40 cell lines with known DNA damage response pathways - Rad54/Ku70 mutant cell line (AID 743015); also: nearly all actives have a fitted effect of over 60% in size
[25] = qHTS assay to identify small molecule antagonists of the androgen receptor (AR) signaling pathway using the MDA cell line - cell viability counter screen (AID 743041; also: nearly all actives have a fitted effect of over 45% in size)
Method in brief: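 R1881-driven MDA-kb2 AR-luc cells, 3,000/well, were dosed with library compounds for 16 h; cell health came from CellTiter-Fluor fluorescence in the reporter wells.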

[26] = qHTS assay to identify small molecule antagonists of the thyroid receptor (TR) signaling pathway - cell viability counter screen (AID 743064); also: nearly all actives have a fitted effect of over 50% in size
Method in brief: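 In-well cytotoxicity read by CellTiter-Fluor (30 min, 37 C) following 23.5 h exposure of GH3 cells bearing a TRE-luciferase sensor. Compounds were added alongside 1 nM (final) T3 to drive TR transactivation.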

[27] = qHTS assay to identify small molecule antagonists of the thyroid receptor (TR) signaling pathway (AID 743065); also: series mostly up to about 70 µM; nearly all actives have a fitted effect of over 55% in size
Method in brief: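 Antagonism measured as loss of luciferase signal in GH3 cells stably carrying a TRE-luciferase reporter, co-treated with compound and T3 (1 nM final) for 23.5 h at 37 C. Viability was read in the same well by CellTiter-Fluor.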

[28] = system: thyroid hormone receptor (rat, GH3 cells); assay: qHTS assay to identify small molecule agonists of the thyroid receptor (TR) signaling pathway (AID 743066; calls by dose curve)
[29] = qHTS assay to identify small molecule antagonists of the estrogen receptor alpha (ER-alpha) signaling pathway - cell viability counter screen (AID 743074; calls by dose curve;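 also: HEK293 cells carrying ER-alpha-UAS-bla reporter stimulated with 17beta-estradiol; nearly all actives have a fitted effect of over 45% in size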)
[30] = target: Estrogen receptor (Homo sapiens) (UniProt P03372); assay: qHTS assay to identify small molecule agonists of the estrogen receptor alpha (ER-alpha) signaling pathway (AID 743075; calls by dose curve;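 also: HEK293 GripTite cells with ER-alpha and UAS-driven beta-lactamase reporter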)
[31] = target: Estrogen receptor (Homo sapiens) (UniProt P03372); assay: qHTS assay to identify small molecule agonists of the estrogen receptor alpha (ER-alpha) signaling pathway using the BG1 cell line (AID 743079); also: nearly all actives have a fitted effect of over 20% in size
[32] = qHTS assay to identify small molecule antagonists of the estrogen receptor alpha (ER-alpha) signaling pathway using the BG1 cell line (AID 743080; calls by dose curve;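 also: BG1 cells stimulated with 17beta-estradiol alongside compound; series mostly up to about 70 µM; nearly all actives have a fitted effect of over 25% in size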)
Method in brief: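 Quantitative HTS on the Tox21 10K library: BG1 cells with endogenous ER-alpha and ERE-luciferase reporter, 17beta-estradiol stimulation, 21.5 h compound exposure, luminescence endpoint with parallel fluorescence cytotoxicity counter-read.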

[33] = qHTS assay to identify small molecule antagonists of the estrogen receptor alpha (ER-alpha) signaling pathway using the BG1 cell line - cell viability counter screen (AID 743081);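 also: compound given together with 17beta-estradiol as the ER stimulus; series mostly up to about 70 µM; nearly all actives have a fitted effect of over 45% in size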
Aromatase (Homo sapiens) = Aromatase (Homo sapiens) (UniProt P11511); assay: qHTS assay to identify aromatase inhibitors (AID 743083); also: series mostly up to about 70 µM; nearly all actives have a fitted effect of over 55% in size
[34] = qHTS assay to identify aromatase inhibitors - cell viability counter screen (AID 743084)
[35] = target: Aryl hydrocarbon receptor (Homo sapiens) (UniProt P35869); assay: qHTS assay to identify small molecule that activate the aryl hydrocarbon receptor (AhR) signaling pathway (AID 743085);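 also: HG2L7.5c1 human HepG2 liver cells with stably integrated DRE-driven firefly reporter; series mostly up to about 70 µM; nearly all actives have a fitted effect of over 15% in size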
Method in brief: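 Luminescence (ONE-Glo) from a dioxin-responsive-element luciferase reporter in HG2L7.5c1 HepG2 cells after 24 hr compound exposure at 37C; viability measured by CellTiter-Fluor fluorescence beforehand.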

[36] = qHTS assay to identify small molecule that activate the aryl hydrocarbon receptor (AhR) signaling pathway - cell viability counter screen (AID 743086);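 also: HepG2 liver cells carrying the AhR DRE luciferase reporter; series mostly up to about 70 µM; nearly all actives have a fitted effect of over 45% in size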
Method in brief: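 Cytotoxicity counter screen: CellTiter-Fluor signal (30 min, 37 C) in 4000 HepG2 cells/well carrying the DRE-luciferase reporter, following 24 h compound exposure at 37 C.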

[37] = qHTS assay to identify small molecule phospholipidosis (PLD) inducers (AID 1259344; active = well fitted curve in the direction sought with a large enough effect; an effect the other way counts as inactive or inconclusive)
Method in brief: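 Fluorescent phospholipid staining (LipidTOX Red) measured by automated microscopy in fixed HepG2 cells after 24 h treatment; nuclei counterstained with Hoechst 33342; amiodarone as reference inducer.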

[38] = target: Nuclear receptor subfamily 1 group I member 2 (Rattus norvegicus) (UniProt Q9R1A7); assay: Rat pregnane X receptor (rPXR) activation by small molecules, qHTS assay (AID 1346983); conditions: rPXR luciferase reporter cells, One-Glo luminescence, 24 h; max activation: active compounds read high; also: nearly all actives have a fitted effect of over 20% in size
Method in brief: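 Luminescent readout (One-Glo luciferase, 30 min room temperature) followed 24 hr compound treatment at 37 C of rPXR cells plated 2,000 per well and preincubated 5hr; qHTS format with compounds delivered in DMSO.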

[39] = target: Nuclear receptor subfamily 1 group I member 2 (Homo sapiens) (UniProt O75469); assay: CYP3A4 induction through human pregnane X receptor (PXR) by small molecules, qHTS assay (AID 1346984); also: nearly all actives have a fitted effect of over 40% in size
Method in brief: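 qHTS, concentration-response format: HepG2 DPX-2 line, PXR/CYP3A4-luc. Exposure 24 h, 37C. Substrate Luciferin-IPA 3uM final, 3 h. Detection One-Glo, 30 min RT.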

[40] = target: Nuclear receptor subfamily 1 group I member 2 (Homo sapiens) (UniProt O75469); assay: Human pregnane X receptor (PXR) activation by small molecules, qHTS assay (AID 1346985); also: nearly all actives have a fitted effect of over 40% in size
Method in brief: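 DPX-2 cells (HepG2 co-transfected with a PXR response element and a CYP3A4-promoter luciferase construct) were seeded at 2,000 per well, rested 5 hr at 37C, then exposed to DMSO-dissolved compounds for 24 hr. Activation was read as luciferase luminescence.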
% is scaled to controls: 0 for no effect and ±100 for the full control effect.

Sequence of Glucocorticoid receptor (Homo sapiens) (P04150 whole entry, looked up): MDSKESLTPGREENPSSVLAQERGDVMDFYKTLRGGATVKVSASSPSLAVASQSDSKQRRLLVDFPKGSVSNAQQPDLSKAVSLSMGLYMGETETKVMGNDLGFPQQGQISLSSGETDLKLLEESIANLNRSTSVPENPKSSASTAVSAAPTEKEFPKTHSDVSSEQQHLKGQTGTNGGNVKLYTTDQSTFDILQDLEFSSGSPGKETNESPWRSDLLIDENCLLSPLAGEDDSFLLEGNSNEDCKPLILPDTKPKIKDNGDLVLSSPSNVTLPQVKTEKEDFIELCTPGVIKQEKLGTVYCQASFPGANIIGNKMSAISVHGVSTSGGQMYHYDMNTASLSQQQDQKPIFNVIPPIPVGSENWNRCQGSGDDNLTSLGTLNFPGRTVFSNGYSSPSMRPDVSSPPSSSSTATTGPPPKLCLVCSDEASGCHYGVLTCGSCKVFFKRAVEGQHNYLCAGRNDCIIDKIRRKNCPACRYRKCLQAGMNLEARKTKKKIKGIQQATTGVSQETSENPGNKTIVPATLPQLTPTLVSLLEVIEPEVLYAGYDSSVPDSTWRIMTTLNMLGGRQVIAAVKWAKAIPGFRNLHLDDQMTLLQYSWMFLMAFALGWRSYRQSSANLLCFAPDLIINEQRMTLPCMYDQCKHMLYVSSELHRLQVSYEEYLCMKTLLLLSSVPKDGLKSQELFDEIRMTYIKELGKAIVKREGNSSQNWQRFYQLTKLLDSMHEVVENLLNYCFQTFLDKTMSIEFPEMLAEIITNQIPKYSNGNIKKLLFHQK
Sequence of Estrogen receptor (Homo sapiens) (P03372 whole entry, looked up): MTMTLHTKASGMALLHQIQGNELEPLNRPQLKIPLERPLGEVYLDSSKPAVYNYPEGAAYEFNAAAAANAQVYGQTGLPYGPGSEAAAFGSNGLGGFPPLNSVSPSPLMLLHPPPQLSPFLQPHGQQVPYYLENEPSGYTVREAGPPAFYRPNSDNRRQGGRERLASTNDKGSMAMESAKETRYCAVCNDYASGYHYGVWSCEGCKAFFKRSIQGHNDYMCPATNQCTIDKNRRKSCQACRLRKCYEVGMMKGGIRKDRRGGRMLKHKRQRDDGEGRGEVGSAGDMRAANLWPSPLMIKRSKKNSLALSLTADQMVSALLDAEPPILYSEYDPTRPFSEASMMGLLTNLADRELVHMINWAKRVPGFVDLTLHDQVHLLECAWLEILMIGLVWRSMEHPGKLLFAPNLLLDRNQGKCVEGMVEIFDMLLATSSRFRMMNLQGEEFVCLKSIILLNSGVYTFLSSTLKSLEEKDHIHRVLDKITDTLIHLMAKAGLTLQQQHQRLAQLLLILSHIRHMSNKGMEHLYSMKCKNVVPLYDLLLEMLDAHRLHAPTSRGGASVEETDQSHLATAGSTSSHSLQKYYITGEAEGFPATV
Sequence of Nuclear receptor subfamily 1 group I member 2 (Rattus norvegicus) (Q9R1A7 whole entry, looked up): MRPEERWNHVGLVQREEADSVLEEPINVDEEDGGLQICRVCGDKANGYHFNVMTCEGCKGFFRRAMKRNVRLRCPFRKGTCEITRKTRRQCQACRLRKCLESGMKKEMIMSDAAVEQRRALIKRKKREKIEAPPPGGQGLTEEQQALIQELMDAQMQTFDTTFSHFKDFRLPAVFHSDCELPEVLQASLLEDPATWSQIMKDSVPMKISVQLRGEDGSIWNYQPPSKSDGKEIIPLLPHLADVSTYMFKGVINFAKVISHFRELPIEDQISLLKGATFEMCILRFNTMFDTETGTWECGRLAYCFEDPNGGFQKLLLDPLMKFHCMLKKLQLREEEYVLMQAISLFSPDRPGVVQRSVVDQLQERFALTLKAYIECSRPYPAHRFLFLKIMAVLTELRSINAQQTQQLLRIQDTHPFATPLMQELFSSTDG
Sequence of Aromatase (Homo sapiens) (P11511 whole entry, looked up): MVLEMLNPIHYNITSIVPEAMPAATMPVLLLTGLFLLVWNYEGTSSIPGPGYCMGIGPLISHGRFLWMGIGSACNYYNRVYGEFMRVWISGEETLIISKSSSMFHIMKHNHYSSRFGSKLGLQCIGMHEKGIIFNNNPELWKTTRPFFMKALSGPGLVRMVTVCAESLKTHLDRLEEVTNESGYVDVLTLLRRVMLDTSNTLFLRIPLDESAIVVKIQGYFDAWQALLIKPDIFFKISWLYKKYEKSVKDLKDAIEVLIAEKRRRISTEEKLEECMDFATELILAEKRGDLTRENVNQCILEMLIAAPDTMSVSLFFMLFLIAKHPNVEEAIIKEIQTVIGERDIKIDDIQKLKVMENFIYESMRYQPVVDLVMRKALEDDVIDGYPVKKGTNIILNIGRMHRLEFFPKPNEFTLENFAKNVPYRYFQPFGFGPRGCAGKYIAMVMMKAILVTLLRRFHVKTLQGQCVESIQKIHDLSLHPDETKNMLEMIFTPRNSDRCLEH
Sequence of Aryl hydrocarbon receptor (Homo sapiens) (P35869 whole entry, looked up): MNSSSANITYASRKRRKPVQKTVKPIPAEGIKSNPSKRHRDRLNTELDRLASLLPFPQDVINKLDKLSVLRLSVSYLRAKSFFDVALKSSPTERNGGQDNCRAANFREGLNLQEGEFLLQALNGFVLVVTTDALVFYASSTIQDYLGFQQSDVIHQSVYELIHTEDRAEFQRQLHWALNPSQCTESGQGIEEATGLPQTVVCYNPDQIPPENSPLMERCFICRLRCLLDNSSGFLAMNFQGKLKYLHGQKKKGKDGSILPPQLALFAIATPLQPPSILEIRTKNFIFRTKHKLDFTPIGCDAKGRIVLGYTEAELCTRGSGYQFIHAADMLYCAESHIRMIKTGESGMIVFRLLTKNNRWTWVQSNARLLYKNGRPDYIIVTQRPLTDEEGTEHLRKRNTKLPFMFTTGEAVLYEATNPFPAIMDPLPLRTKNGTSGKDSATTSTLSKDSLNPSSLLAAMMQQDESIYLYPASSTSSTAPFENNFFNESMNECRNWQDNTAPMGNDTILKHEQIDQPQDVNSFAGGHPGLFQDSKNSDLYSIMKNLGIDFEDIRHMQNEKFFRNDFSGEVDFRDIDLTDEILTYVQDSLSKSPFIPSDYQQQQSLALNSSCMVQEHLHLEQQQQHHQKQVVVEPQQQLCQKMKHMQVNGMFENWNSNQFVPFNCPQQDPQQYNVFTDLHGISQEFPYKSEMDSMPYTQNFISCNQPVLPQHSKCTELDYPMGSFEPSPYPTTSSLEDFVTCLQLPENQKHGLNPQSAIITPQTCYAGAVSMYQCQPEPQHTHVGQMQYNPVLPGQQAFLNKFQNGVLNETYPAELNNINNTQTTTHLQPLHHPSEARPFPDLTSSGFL

CC(=O)OCC(=O)[C@H]1CC[C@H]2[C@@H]3CC[C@H]4C[C@H](O)CC[C@]4(C)[C@H]3C(=O)C[C@]12C
inactive: Potency [1] | Potency [2] | Potency [3] | Potency [4] | Potency [5] | Potency [6] | outcome [7] | Potency [8] | Potency [9] | outcome [10] | Potency [11] | Potency [12] | Potency [13] | outcome [14] | outcome [15] | Potency [16] | Potency [17] | Potency [18] | Potency [19] | Potency [20] | Potency [21] | Potency [22] | Potency [23] | Potency [24] | Potency [25] | Potency [26] | Potency [27] | Potency [28] | Potency [29] | Potency [30] | Potency [31] | Potency [32] | Potency [33] | Potency (Aromatase (Homo sapiens)) | Potency [34] | Potency [35] | Potency [36] | Potency [37] | max activation [38] -0.613% | Potency [39] | Potency [40]

Source: PubChem BioAssay (Tox21)
